BioA inh – BioA (M. tuberculosis) enzyme inhibition; purified M. tuberculosis BioA enzyme, plate reader; 0.096% of 360,000 active; inhibition, % at 9.99 µM; AID 602481; in the data active = inhibition above about 40%
GDH-TPI inh – GDH-TPI coupled enzyme inhibition counter-screen; GDH-TPI coupled enzyme counterscreen, NADH absorbance; 1.2% of 360,000 active; inhibition, % at 4.8 µM; AID 588335; in the data active = inhibition above about 30%;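 also: 0% = DMSO wells and 100% = wells lacking the enzyme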
Rv3671c inh – inhibits the M. tuberculosis serine protease Rv3671c; inhibition, % at 5.96 µM; 0.048% of 320,000 active;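 also: extracellular domain of Rv3671c used as enzyme; 0% = enzyme with DMSO and 100% = no enzyme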
Target sequence (P9WHR9 whole entry, looked up, the tested form may be a part): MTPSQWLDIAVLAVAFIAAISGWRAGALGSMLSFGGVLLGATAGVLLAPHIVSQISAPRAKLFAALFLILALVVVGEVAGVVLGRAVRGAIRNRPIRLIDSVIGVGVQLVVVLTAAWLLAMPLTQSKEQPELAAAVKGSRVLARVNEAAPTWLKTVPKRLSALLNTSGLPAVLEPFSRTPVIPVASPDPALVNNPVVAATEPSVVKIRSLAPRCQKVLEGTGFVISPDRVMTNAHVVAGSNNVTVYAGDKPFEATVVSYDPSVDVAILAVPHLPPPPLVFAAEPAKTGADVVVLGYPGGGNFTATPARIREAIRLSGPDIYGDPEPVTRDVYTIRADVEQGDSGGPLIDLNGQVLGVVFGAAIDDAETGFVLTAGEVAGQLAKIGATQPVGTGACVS
FadD28 binding – blocks FadD28 binding to the bisubstrate probe | AID 588549 | inhibition, % at 12.5 µM | fluorescence polarization | 0.22% of 360,000 active; in the data active = inhibition above about 8.5%, passing the limit was not always enough
FBA Mtb inh – Mtb fructose-bisphosphate aldolase inhibition; purified M. tuberculosis FBA, fluorescence read-out; AID 588726; 2.3% of 360,000 active; P9WQA3; inhibition, % at 1 µM; in the data active = inhibition above about 27%;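 also: 0% = vehicle and 100% = reference inhibitor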
Rv3671c cf – Rv3671c protease inhibition, confirmation | 40% of 140 active | inhibition, % at 5.96 µM | shares compounds with Rv3671c inh
Numbers without * were called inactive; i = inactive; . = no result given; + = active, no number. This is a sample that favours compounds with a hit; in the whole collection about 3% have one here. Rule as the data show it, unless noted: active = inhibition above about 38%; inactive = the rest.

SMILES	BioA inh	GDH-TPI inh	Rv3671c inh	FadD28 binding	FBA Mtb inh	others
COc1cc2ccc(C(C)=NNC(N)=S)cc2cc1OC	2	42*	.	-1	-1
CC(=O)c1c(C)nc2ccccc2c1N	23	16	3	-1	0
O=c1oc(-c2ccccc2Br)nc2ccccc12	1	-3	40*	-4	3	Rv3671c cf=66*
COC(=O)c1ccc(/C=N/Nc2nc3ccccc3[nH]2)cc1	.	14	12	-1	1
C=CCn1cc(/C=N/Nc2nc3ccccc3[nH]2)c2ccccc21	.	18	40*	4	4	Rv3671c cf=68*
Cc1cc(O)ccc1N=Cc1c(C(F)(F)F)[nH][nH]c1=O	.	2	99*	1	-3	Rv3671c cf=-4
C=CCNC(=S)N1CCN(C2CCCCC2)CC1	.	-9	40*	-4	4	Rv3671c cf=-1
CCOC(=O)c1c(C)[nH]c(C(=O)N/N=C/c2ccc(OC)c(OC)c2)c1C	-2	43*	-9	-5	-3
Fc1cccc(-c2ncc(-c3ccccc3)o2)c1	1	4	.	0	24
O=c1c2ccccc2[se]n1-c1ccccc1	-1	84*	40*	-4	-2	Rv3671c cf=41*
O=C(N[C@@H]1CC[C@@H](CCn2cc(-c3ccc(F)cc3)nn2)O[C@@H]1CO)c1cnccn1	-1	.	.	.	.
CC(C)C[C@H]1C(=O)N2CCC[C@H]2[C@]2(O)O[C@](NC(=O)[C@@H]3C=C4c5cccc6[nH]cc(c56)C[C@H]4N(C)C3)(C(C)C)C(=O)N12	-3	17	-30	1	13
Cc1ccc(C)c2c1c1ccccc1n2C	3	2	11	0	4
CCCn1nc([N+](=O)[O-])c(C(C#N)c2nc3ccccc3s2)c(Cl)c1=O (stereo unspecified)	8	21	40*	26*	-10	Rv3671c cf=31
Cc1noc(C)c1NC(=O)Nc1ccc2c(c1)C(=O)N([C@H](C)CO)C[C@H](C)[C@H](CN(C)Cc1ccc(Cl)c(Cl)c1)OCCCC[C@H](C)O2	-2	.	.	.	.
O=C1N=C(N2CCN(Cc3ccccc3)CC2)S/C1=C/c1cccs1	1	28	-3	-5	2
CNC[C@H]1Oc2ccc(NC(=O)Nc3ccc(OC)cc3)cc2C(=O)N([C@H](C)CO)C[C@H]1C	0	.	.	.	.
CNc1ccc2c3c(cccc13)C(=O)N(C)C2=O	.	5	77*	4	-11	Rv3671c cf=69*
Cc1cc(C(=O)N/N=C/c2ccc3c(c2)OCO3)c2ccccc2n1	.	40*	-3	-3	-2
CCCn1nc(NS(=O)(=O)c2cccc3nonc23)c2cc3cc(C)ccc3nc21	-3	12	4	-3	-1
CCn1c(SCC(=O)N2CCCc3ccccc32)nnc1-c1cccs1	0	3	2	0	0
O=[N+]([O-])c1cc(Cl)cc(/C=N/NC(=S)Nc2ccc(S(=O)(=O)N3CCOCC3)cc2)c1O	5	20	58*	18*	-10	Rv3671c cf=14
COCC#Cc1cnc2c(c1)C(=O)N([C@H](C)CO)C[C@H](C)[C@H](CN(C)C)O2	-2	.	.	.	.
Cc1ccc(OCCn2cc(/C=N/NC(=O)c3ccncc3)c3ccccc32)cc1	-5	28	40*	0	2	Rv3671c cf=26
Cc1cc(Nc2ccc([N+](=O)[O-])cc2)c2ccccc2n1	2	25	-6	0	-2
SMILES	BioA inh	GDH-TPI inh	Rv3671c inh	FadD28 binding	FBA Mtb inh	others
Cc1cc(OC(=O)c2ccco2)c2c3c(c(=O)oc2c1)CCCC3	.	5	60*	-1	2	Rv3671c cf=73*
N#CCC(=O)N/N=C/c1ccc(Cl)cc1	1	1	-8	-4	-1
COc1ccc2[nH]c(=O)c(CN(CC3CCCO3)C(=O)Nc3ccccc3OC)cc2c1 (stereo unspecified)	0	15	.	1	9
O=C(NC(=S)NNC(=O)c1ccccc1O)c1cccnc1	.	14	47*	-4	-2	Rv3671c cf=44*
CCOC(=O)C1=C(NC(=S)NC(=O)c2ccccc2)c2ccccc2CC1C(C)C (stereo unspecified)	-1	2	55*	-1	2	Rv3671c cf=-12
COc1ccc(NC(=O)Nc2ccc3c(c2)C(=O)N([C@H](C)CO)C[C@H](C)[C@H](CN(C)S(=O)(=O)c2c(C)noc2C)OCCCC[C@@H](C)O3)cc1	-5	.	.	.	.
CCCNC(=O)C[C@H]1C[C@@H]2c3cc(NS(=O)(=O)c4ccc(OC)cc4)ccc3O[C@@H]2[C@H](CO)O1	0	.	.	.	.
O=C(O)C1C2C=CC(C2)C1C(=O)NCc1cccnc1 (stereo unspecified)	-3	3	77*	-1	1	Rv3671c cf=-9
O=C(C[C@H]1C=C[C@H](NC(=O)Cc2ccccn2)[C@H](CO)O1)NCCc1ccncc1	-4	.	.	.	.
O=C(COc1ccc([N+](=O)[O-])cc1)N/N=C/c1cc([N+](=O)[O-])ccc1N1CCOCC1	0	48*	6	-5	-3
COCCCNc1c2c3c(cccc3[nH]c1=O)C(=O)c1ccccc1-2	i	12	137*	58*	-6	Rv3671c cf=145*
O=C(N/N=C/c1ccco1)c1cc(C2CC2)[nH]n1	1	-5	-5	-6	1
Nc1ccc(O)c2c1C(=O)c1ccccc1C2=O	-2	2	56*	4	-1	Rv3671c cf=38*
CNc1ccc2nc3ccccc3[n+](C)c2c1	4	-9	107*	57*	-1	Rv3671c cf=82*
COc1cc(OC)nc(NC(=O)COC(=O)c2cccc(Cl)c2)n1	.	8	+	-1	0	Rv3671c cf=-15
COc1cccc(CN2[C@@H]3CN(C(=O)C4CC4)c4ccccc4[C@@H]3[C@@H]2CO)c1	0	.	.	.	.
COc1ccccc1-c1cnc(C(O)c2cccc(C)c2C)[nH]1 (stereo unspecified)	1	-7	.	-4	-1
O=C1C(CSCc2ccccc2)NC(=S)N1c1ccccc1 (stereo unspecified)	6	-3	98*	-4	2	Rv3671c cf=60*
N#CCN(CC#N)C(=O)C1c2ccccc2Oc2ccccc21	1	5	104*	-3	-1	Rv3671c cf=5
O=c1cc(-c2cc3ccccc3o2)c2cc(O)ccc2o1	-1	16	-7	-3	0
O=C(O)CSCC(=O)Nc1ccc(-c2nc3ccccc3s2)cc1	1	23	-7	-10	116*
O=C1c2ccccc2-c2onc3ccc(NCCCn4ccnc4)c1c23	.	.	131*	.	.	Rv3671c cf=135*
CC(C)C(=O)Nc1ccc2nn(-c3ccccc3)nc2c1	-1	23	-4	-1	+
Cc1ccccc1-c1ccc([C@H]2[C@H]3CN(S(=O)(=O)c4cn(C)cn4)CCCCN3[C@H]2CO)cc1	-1	.	.	.	.
COc1cc(/C=N/NC(=S)NCCN2CCOCC2)ccc1O	0	48*	10	-1	2
O=C(O)c1cc(O)c2c(c1)[C@@H]([C@H]1c3cc(C(=O)O)cc(O)c3C(=O)c3c(O[C@@H]4O[C@H](CO)[C@@H](O)[C@H](O)[C@H]4O)cccc31)c1cccc(O[C@@H]3O[C@H](CO)[C@@H](O)[C@H](O)[C@H]3O)c1C2=O	.	.	71*	.	.	Rv3671c cf=21
COc1ccc(NC(=O)CSc2nc3sc4c(c3c(=O)n2-c2ccc(OC)cc2)CCN(C)C4)cc1	0	35*	-17	-3	2
COc1cc2c(cc1OC)-c1c(OC)c(OC)cc3c1[C@H](C2)N(C)CC3	1	-1	-23	0	7
CN1C(=O)c2cc(NC(=O)c3ccc(Cl)cc3)ccc2OC[C@@H]2O[C@H](CC(=O)O)CC[C@@H]21	0	.	.	.	.
